# The entries come from a sample that favours hits as a whole.
# TTR transcr act – activators of transthyretin transcription; SH-SY5Y TTR promoter Gaussia luciferase, luminescence; 100% = recombinant luciferase protein wells; activation, % at 16.7 µM; actives 1.3% (n = 92,000);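 active = activation above the mean of all tested compounds plus 3 SD, cut at about 9.5% in these data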;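 note: cells exposed to compounds for one day before reading; 0% = median of all test compound wells on the plate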
# * = called active by the depositor.
SMILES,TTR transcr act
CSCCC(NC(=O)c1ccccc1Cl)C(=O)NC1CCN(Cc2ccccc2)CC1 (stereo not drawn),0.8
CC[C@@H](C)[C@H](NC(=O)OCc1ccccc1)c1nnc([C@@H](NC(=O)OCc2ccccc2)[C@@H](C)CC)o1,11.2*
COC(=O)CC1CCc2cc(C)cc(C(=O)CC(C)C)c2O1 (stereo not drawn),-0.5
c1ccc(-c2nc3ccccn3c2-c2ccccc2)cc1,-1.2
CC1(c2nnnn2Cc2ccccc2)CSCC(=O)N1Cc1cccs1 (stereo not drawn),-0.5
CCCCNC(=O)C[C@H]1C[C@@]2(C(=O)OC)C(=C[C@H](C3CCCC3)O[C@@H]2C)N(Cc2cccc3ccccc23)C1=O,0.3
CCC[C@H]1[C@@H](NC(=O)c2cccnc2)CC[C@@]23CCCN2C(=O)CCC[C@@H]13,1.9
C[C@H]1[C@@H](NCC2CCCCC2)CC[C@@]23CCCN2C(=O)CCC[C@@H]13,1.6
N#C/C(=C\c1cccc(Br)c1)C(=O)N1CCCCC1,0.5
O=C(Cn1cc(C(F)(F)F)ccc1=O)NCc1ccc(F)cc1,-1.5
COCc1cc(C)nc2sc(C(=O)Nc3ccccc3C)c(N)c12,2.3
C=CCn1c(Sc2nc(C)cs2)nc2c1c(=O)[nH]c(=O)n2C,4.6
O=C(c1ccc(NC(=O)C2(c3ccccc3)CCOCC2)cc1)N1CCOCC1,23.6*
Cn1nc(C(C)(C)C)cc1N1C(=O)CCC1(C)C(=O)NCc1ccccc1 (stereo not drawn),-0.1
CCN(C(=O)c1ccc(Cl)c([N+](=O)[O-])c1)c1ccccc1,1.0
C[C@]12C(=O)N(c3cccc(Cl)c3)C(=O)N1[C@@H]1c3ccccc3OC[C@@H]1[C@H]2c1ccccc1,2.9
COC(=O)c1ccc(NC(=O)c2cccnc2)cc1,-0.3
COC(=O)[C@]12C[C@H](CC(=O)N3CCSCC3)C(=O)N(Cc3ccc(Cl)cc3Cl)C1=C[C@H](C1CCCC1)O[C@@H]2C,-0.9
CCOC(=O)[C@]12CCCC=C1N(CCCOC)C(=O)[C@@H]2CC(=O)N1CCCC1,3.3
COc1ccc(-c2cc3ccccc3oc2=O)cc1NC(=O)c1cccnc1,-2.2
NS(=O)(=O)c1cnccc1Nc1cccc(F)c1,0.8
CS(=O)(=O)N1N=C(c2cccs2)CC1c1ccccc1 (stereo not drawn),0.5
O=C(NNc1ccccc1F)c1ccccc1,-0.2
CC(C)C[C@H](NC(=O)OC(C)(C)C)C(=O)N[C@@H](CO)[C@H](O)[C@@H]1C[C@@H]1C(=O)N1CCCC1,10.1*
CCc1nnc(NC(=O)c2c(C)nn(-c3ccccc3)c2Cl)s1,21.9*
SMILES,TTR transcr act
O=C(NC1CCCC1)c1ccc(CS(=O)Cc2ccccc2Cl)o1 (stereo not drawn),2.1
Cc1cc(N2CCC[C@@H]2C)nc2ccccc12,4.3
CCNC(=O)C1(C)CCN(Cc2ccccc2C#N)C1 (stereo not drawn),2.7
CCNC(=O)C1(C)CCN(Cc2cccc(C(F)(F)F)c2)C1 (stereo not drawn),1.0
O=C(NNC1CC(=O)N(c2ccc(Cl)cc2)C1=O)c1ccccn1 (stereo not drawn),-0.8
O=C(OCc1cn(Cc2cccc(C(F)(F)F)c2)nn1)N1CCOCC1,0.8
O=C1N=c2ccccc2=C1c1sc(=S)n(Cc2ccccc2Cl)c1O,-0.5
O=C(CSc1nnc2ccccn12)NCCc1ccc(Cl)cc1,1.0
COc1ccc(C2/C=C\CN(S(=O)(=O)c3ccc(C)cc3)CC(=O)N2Cc2ccc(F)cc2)cc1 (stereo not drawn),16.0*
COc1cc2ncnc(NCc3ccccc3)c2cc1OC,-2.5
COC(=O)c1[nH]c2cc(OC)ccc2c1NC(=O)CCN1CCN(c2cccc(C)c2C)CC1,21.6*
COc1ccc(CCNC(=O)Nc2ccc3c(c2)[C@@]2(CC(=O)N(CC(C)C)C2c2ccccc2)C(=O)N3C)cc1OC (stereo partly drawn),0.1
CCCC(=O)NC(c1ccc(OCC)cc1)c1ccc(OC)c(OC)c1 (stereo not drawn),-1.1
COC(=O)[C@@]1(C)[C@H]2C(=O)N(Cc3ccccc3)C(=O)[C@H]2[C@H]2CN=C(SCc3ccccc3)N21,1.6
CCOC(=O)N1CCN(C(=O)C[C@H]2C[C@@]3(C(=O)OC)C(=C[C@H](C4CCCC4)O[C@@H]3C)N(CCC3=CCCCC3)C2=O)CC1,2.0
COc1ccc(/C=C(/C#N)C(=O)Nc2cc(C)ccc2C)cc1C(=O)O,-1.0
CCOC(=O)C(C)NC(=O)C(NC(=O)C1CCC(CC)CC1)C(C)C (stereo not drawn),10.5*
CCCCCCCCN1C(=O)[C@@H](CC(=O)N2CCN(C(=O)c3ccco3)CC2)C[C@@]2(C(=O)OC)C1=C[C@H](C(C)C)O[C@@H]2C1CC1,-2.2
COc1ccc2oc(C(=O)NCc3cc(OC)c(OC)cc3OC)c(C)c2c1,-1.1
Cn1c(=O)c2c(nc(CN3CCc4ccccc4C3)n2Cc2ccccc2)n(C)c1=O,-3.5
COc1ccc(S(=O)(=O)N(C)C[C@H]2Oc3ccc(NC(=O)C4CC4)cc3C(=O)N([C@H](C)CO)C[C@@H]2C)cc1,11.7*
O=C1CCC(C(=O)N2CCCCO2)CN1Cc1ccc(Cl)cc1 (stereo not drawn),-1.0
CC(C)C(NC(=O)c1c(F)cccc1F)C(=O)N1CCN(c2ccccc2F)CC1 (stereo not drawn),-1.2
N/C(=N\OC(=O)c1cccc(Cn2cc(C(F)(F)F)ccc2=O)c1)c1ccc(Cl)cc1,-0.2
Cc1nc(CN(C)c2ncnc3ccc(-c4ccc5c(c4)OCO5)cc23)cs1,-0.8
SMILES,TTR transcr act
CCOC(=O)c1ccccc1NC(=O)C1CSC2(C)CCC(=O)N12 (stereo not drawn),2.2
Cn1c(N)c(C(=O)CCl)c(=O)n(Cc2ccccc2)c1=O,12.4*
CC(=O)NCCNC(=O)C1Cc2c(-c3ccc(Cl)cc3)ccnc2O1 (stereo not drawn),10.3*
CC(C)(N[C@@H](Cc1ccccc1)C(=O)NCCc1c[nH]c2ccccc12)C(=O)NC1CCCCC1,-0.4
C[C@H]1CN([C@@H](C)CO)C(=O)Cc2cc(NS(C)(=O)=O)ccc2O[C@@H]1CN(C)Cc1ccc(Cl)c(Cl)c1,13.3*
Cc1cc([N+](=O)[O-])nn1CC(=O)Nc1ccc(F)cc1,0.8
COC(=O)c1cc(OC)c(OC)cc1NC(=S)Nc1cccc(Cl)c1,17.4*
CC1(C)CC(=O)C(C=NCCN2CCN(C(=S)NC3CCCCC3)CC2)=C(O)C1,2.0

# Screening results as filed in PubChem BioAssay.
